# Wee1 degr inh: Wee1 degradation inhibitors, primary screen, cell-based, HeLa, Wee1K328M-luciferase, luminescence; Wee1-like protein kinase (Homo sapiens), P30291; HeLa Luc-Wee1K328M stability; 100% = proteasome inhibitor MG132 effect; reporter increase, % at 5 µM; hit rate 1.2% among 220,000; AID 1321, 2008;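 active = activation above the mean of all tested compounds plus 3 SD, set per screening run, cut at about 8.8% in these data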;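 note: cells exposed to compound for 20 h before luminescence read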
# DAX1 inh-1: DAX1 (NR0B1) inhibitors, primary screen, cell-based, HEK293, Gal4-DAX1, luciferase luminescence. inhibition, % at 6.75 µM. HEK293 Gal4-DAX1 luciferase reporter. hit rate 0.99% among 340,000;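 active = inhibition above the mean over all tested compounds plus 3 SD, cut at about 4.2% in these data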;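 note: inhibition shows as a rise in luminescence from relieved DAX1 repression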
# ssDAF12 agonist: S. stercoralis DAF-12 nuclear receptor activators, primary screen, cell-based, luminescence, HEK293, GRIP1 co-expression, lit1-tk-luc; Nuclear hormone receptor DAF-12 (Strongyloides stercoralis); HEK293 ssDAF-12/GRIP1 lit1-tk-luc reporter; % of 3 µM dafachronic acid response; activation, % at 6.8 µM; hit rate 1% among 370,000; AID 652126, 2013;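 active = activation above the mean over all tested compounds plus 3 SD, cut at about 0.9% in these data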
# hgDAF12 agonist: H. glycines DAF-12 receptor agonists, primary screen, cell-based, luminescence, HEK293, GAL4 fusion, UAS-luciferase. hit rate 1.8% among 370,000. HEK293 GAL4-hgDAF12 UAS-luciferase reporter, agonist luminescence; normalized to butyrate control. AID 687014, 2013. activation, % at 6.8 µM. Nuclear hormone receptor DAF-12 (Heterodera glycines), GAL4 fusion;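 active = activation above a cutoff set at the mean of all screened compounds plus 3 SD, cut at about 10% in these data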
# hcDAF-12 act: H. contortus DAF-12 nuclear receptor activators, primary screen, cell-based, luminescence, HEK293, lit1-tk-luc reporter; HEK293 hcDAF-12 lit1-tk-luc reporter; 0% DMSO, 100% Δ7-dafachronic acid; activation, % at 6.8 µM; hit rate 1.4% among 370,000; AID 652067, 2013;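 active = activation above the mean of all tested compounds plus 3 SD, cut at about 5.5% in these data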
# DAX1 inh-2: DAX1 (NR0B1) inhibitors on StAR promoter, primary screen, cell-based, luminescence, SF-1 (NR5A1), full-length DAX-1; HEK293T StAR-luciferase reporter, SF-1/DAX-1 repression relief; inhibition, % at 6.8 µM; hit rate 1.1% among 370,000;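 active = inhibition above the mean over all tested compounds plus 3 SD, cut at about 3.6% in these data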;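 note: higher inhibition means more luminescence from relief of DAX-1 repression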
# DAX1 conf: DAX1 (NR0B1) inhibitors relieving SF-1 repression, confirmation, cell-based, luminescence, HEK293T, full-length DAX-1, SF-1 activated StAR promoter. shares compounds with DAX1 inh-2. HEK293T StAR-promoter luciferase reporter, SF-1/DAX-1 repression. inhibition, % at 6.8 µM. hit rate 87% among 2,400. AID 652134, 2013;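 active = inhibition above the average of every tested compound plus 3 SD, cut at about 3.8% in these data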
# Target sequence (P51843 whole entry, looked up): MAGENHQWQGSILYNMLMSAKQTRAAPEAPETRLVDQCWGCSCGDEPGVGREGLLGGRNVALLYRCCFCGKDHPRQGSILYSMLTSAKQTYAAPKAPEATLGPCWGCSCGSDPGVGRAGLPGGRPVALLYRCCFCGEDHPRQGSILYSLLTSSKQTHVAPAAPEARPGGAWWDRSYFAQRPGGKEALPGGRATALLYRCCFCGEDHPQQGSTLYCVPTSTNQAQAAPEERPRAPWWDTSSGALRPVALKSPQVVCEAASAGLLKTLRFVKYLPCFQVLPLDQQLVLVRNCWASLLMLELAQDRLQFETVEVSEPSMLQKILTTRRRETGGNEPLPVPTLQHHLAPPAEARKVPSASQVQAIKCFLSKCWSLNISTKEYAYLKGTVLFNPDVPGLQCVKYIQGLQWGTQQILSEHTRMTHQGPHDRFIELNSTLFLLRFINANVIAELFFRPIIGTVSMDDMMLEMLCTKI
# SF1 mutant ctr: StAR reporter signal changes without DAX1, counter-screen for DAX1 inhibitor project, cell-based, luminescence, AF-2 mutant SF-1, transactivation; shares compounds with DAX1 inh-2; HEK293 StAR-luciferase, SF-1 AF2 mutant; inhibition, % at 6.8 µM; hit rate 78% among 2,400;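 active = inhibition above the mean of all tested compounds plus 3 SD, cut at about 3% in these data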
# LXRb hcDAF ctr: LXR agonists, Gal4 luciferase reporter, confirmation, counter-screen for hcDAF-12 agonist project, cell-based, luminescence, HEK293, H. contortus campaign | shares compounds with hcDAF-12 act | HEK293 Gal4-LXR tk-luc reporter, 24 h; normalized: DMSO 0%, positive control 100% | activation, % at 6.8 µM | 3,400 tested, under 10 active;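 active = mean percent activation of the reporter above a cutoff set as the average over tested compounds plus their standard deviation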
# hcDAF12 conf: H. contortus DAF-12 receptor agonists, confirmation, cell-based, luminescence, HEK293, lit1-tk-luc, triplicate; shares compounds with hcDAF-12 act; HEK293 hcDAF-12 lit1-tk-luc reporter; % of Δ7-dafachronic acid response; activation, % at 6.8 µM; hit rate 61% among 3,400; AID 743032, 2013;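 active = mean activation across triplicate tests above the threshold derived from the earlier primary screen, cut at about 5.5% in these data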
# hgDAF12 ag: H. glycines DAF-12 receptor agonists, confirmation, cell-based, luminescence, HEK293, GAL4-LBD fusion; activation, % at 6.8 µM; hit rate 80% among 3,300; HEK293 GAL4-hgDAF12 luciferase reporter, agonist mode; percent of butyrate response; shares compounds with hgDAF12 agonist;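 active = mean activation over triplicate wells above the hit cutoff derived from the earlier primary screen, cut at about 11% in these data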
# LXRb DAF12 ctr: LXR agonists, Gal4 luciferase reporter, confirmation, counter-screen for hgDAF-12 agonist project, cell-based, luminescence, HEK293, H. glycines campaign | 24 h | activation, % at 6.8 µM | shares compounds with hgDAF12 agonist | 3,300 tested, under 10 active;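 active = mean activation of the triplicate above a set limit carried over from the primary screen, none filed active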
# A number is an active result; i = inactive; nt = no result given. Shown are actives, neighbours in structure and some others; about 4.6% of the full set was active somewhere.
SMILES,Wee1 degr inh,DAX1 inh-1,ssDAF12 agonist,hgDAF12 agonist,hcDAF-12 act,DAX1 inh-2,DAX1 conf,SF1 mutant ctr,hgDAF12 ag,LXRb DAF12 ctr,others
O=C(CCS(=O)(=O)c1ccccc1)Nc1ccc(-c2nc3ccccc3s2)cc1,i,i,1.2,18,9.2,6.1,13,8.9,15,i,LXRb hcDAF ctr=i;hcDAF12 conf=5.7
N#C/C(=N/Nc1ccc([N+](=O)[O-])cc1)C(=N)N1CCCCC1,i,8.1,1.6,20,6.4,5.5,8.2,3.2,21,i,
CC1=Nc2ccccc2N=C(NC(=O)CN2CCN(c3ccccc3)CC2)C1c1ccccc1 (configuration not stated),i,i,i,i,i,i,nt,nt,nt,nt,
Cc1ccnc(NC(=O)COc2ccc3c(c2)CCC3)c1,nt,i,i,14,i,14,12,4.2,12,i,
CCCc1cc(=O)oc2cc(C)cc(OC(C)C(=O)NCc3ccccn3)c12 (configuration not stated),nt,i,i,i,i,i,nt,nt,nt,nt,
CC(=O)N1CCc2c(sc(NC(=O)C3CC3)c2-c2nc3ccccc3s2)C1,i,i,i,i,i,i,nt,nt,nt,nt,
O=c1c2cc(-c3ccccc3)sc2nc2n1CCC2,i,nt,i,20,i,5.4,15,7.7,18,i,
C/C(=N\NC(=O)c1ccccn1)c1ccc(C(=O)O)s1,i,nt,i,22,i,5.2,i,i,11,i,
COc1ccc(/C=C(\C#N)C(=O)OCC(=O)Nc2ccc(-c3nc4ccc(C)cc4s3)cc2)cc1,i,i,2.7,21,8.4,8.3,6.7,3.2,21,i,LXRb hcDAF ctr=i;hcDAF12 conf=10
CC(=O)c1cccc(OCc2cc(C(=O)N3CCSCC3)no2)c1,nt,i,i,14,i,4.8,6.6,6.3,15,i,
CCOc1ccc(NC(=O)CN(C)C(=O)c2ccc(-c3ccc(C(C)=O)cc3)o2)cc1OCC,nt,i,i,i,i,i,nt,nt,nt,nt,
Cc1ccc(S(=O)c2ccc([N+](=O)[O-])c3nonc23)cc1 (configuration not stated),nt,i,i,i,i,i,nt,nt,nt,nt,
Cc1nc2sc(-c3ccccc3)cc2c(=O)[nH]1,i,i,i,21,7.4,6.1,12,6.7,12,i,LXRb hcDAF ctr=i;hcDAF12 conf=5.8
CCC(CO)Nc1ncnc2c1cnn2-c1ccc(OC)cc1 (configuration not stated),i,i,i,16,i,5.1,8.4,4.4,i,i,
CC(C)Cc1ccc(/C=C/C(=O)N2CCOCC2)cc1,i,i,1.4,16,i,6.0,9.5,5.2,12,i,
COc1ccccc1NC(=S)N/N=C/c1ccc(O)cc1,i,i,i,19,6.1,5.5,16,8.4,20,i,
Cc1ccc2cc3cc(C(=O)N4CC(C)CC(C)C4)oc3nc2c1 (configuration not stated),i,i,i,i,i,i,nt,nt,nt,nt,
C=CCC1(/C=N/O)CCOC(C)(C)C1 (configuration not stated),i,i,i,i,i,i,nt,nt,nt,nt,
COC(=O)C1CN(Cc2cn(Cc3ccc(C)cc3)nn2)CCS(=O)(=O)N1Cc1ccc(Cl)cc1 (configuration not stated),nt,nt,i,i,i,i,nt,nt,nt,nt,
O=C(Oc1ccc(Cl)c2cccnc12)c1cccc([N+](=O)[O-])c1,i,i,i,i,i,i,nt,nt,nt,nt,
COc1ccc(C(=O)NNC(=S)Nc2ccccc2)cc1,i,i,i,17,i,10,16,12,15,i,
COc1ccccc1CNCC(=O)Nc1ccc(C#N)cc1,nt,i,i,i,i,i,nt,nt,nt,nt,
CCOc1ccc(NC(=O)c2csc3c2CCCC3)cc1,i,i,i,18,5.6,7.1,12,7.7,16,i,
CCN(C(=O)CSc1nnnn1C)C1CCS(=O)(=O)C1 (configuration not stated),nt,i,i,i,i,i,nt,nt,nt,nt,
Cc1cccc(C)c1OCc1cc(C(=O)N2CCN(c3ccc(F)cc3)CC2)no1,nt,i,i,14,i,5.9,4.5,3.6,15,i,
SMILES,Wee1 degr inh,DAX1 inh-1,ssDAF12 agonist,hgDAF12 agonist,hcDAF-12 act,DAX1 inh-2,DAX1 conf,SF1 mutant ctr,hgDAF12 ag,LXRb DAF12 ctr,others
COC(=O)CSc1nc2ccc(C)cc2cc1C#N,i,5.9,1.4,26,7.2,8.8,19,11,20,i,LXRb hcDAF ctr=i;hcDAF12 conf=i
Cc1ccc2nc(-c3ccc(NC(=O)CN(c4ccccc4C)S(C)(=O)=O)cc3)sc2c1,i,i,1.0,15,i,4.8,8.0,5.4,20,i,
Cc1occc1C(=O)Nc1ccc2c(c1)OCO2,i,i,i,i,i,i,nt,nt,nt,nt,
Cc1cc(C)c(C(=O)Nc2ccc3c(c2)OCCO3)c(C)c1,nt,i,i,i,i,i,nt,nt,nt,nt,
COc1ccc2c3c(ccc2c1)C(=O)/C(=C/O)CC3,nt,i,i,i,i,i,nt,nt,nt,nt,
CC(=O)c1cccc(N/C=C\C(=O)c2ccc(C)cc2)c1,i,i,i,20,9.6,6.0,19,8.5,25,i,LXRb hcDAF ctr=i;hcDAF12 conf=9.7
